Potency and affinity values are given separately. Active and inactive are the calls of the source.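 How the source made its calls: active means absorbance falls by 30% or more versus neutral controls, with a potency fitted within twice the top valid dose; inconclusive means no clear call, values can overlap the other calls; inactive means change opposite to expected direction, plus the rest.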

From PubChem BioAssay AID602350 (Broad Institute, 2012) come the findings set out here.

For the assay, the target named is Protein disulfide-isomerase (Homo sapiens) (UniProt P07237). The experiment in a line: inhibition of PDI-driven insulin aggregation – biochemical, turbidity, absorbance, cherry-picked samples, dose response (AID 602350).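 Further: 0% = neutral controls and -100% = rutin hydrate positive control wells.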 To be noted: recombinant PDI insulin aggregation, absorbance 650 nm, 90 min; series mostly up to 19.5 µM; activity change, negative = inhibition: at the top concentration.
Chain of Protein disulfide-isomerase (Homo sapiens) (P07237 whole entry, looked up): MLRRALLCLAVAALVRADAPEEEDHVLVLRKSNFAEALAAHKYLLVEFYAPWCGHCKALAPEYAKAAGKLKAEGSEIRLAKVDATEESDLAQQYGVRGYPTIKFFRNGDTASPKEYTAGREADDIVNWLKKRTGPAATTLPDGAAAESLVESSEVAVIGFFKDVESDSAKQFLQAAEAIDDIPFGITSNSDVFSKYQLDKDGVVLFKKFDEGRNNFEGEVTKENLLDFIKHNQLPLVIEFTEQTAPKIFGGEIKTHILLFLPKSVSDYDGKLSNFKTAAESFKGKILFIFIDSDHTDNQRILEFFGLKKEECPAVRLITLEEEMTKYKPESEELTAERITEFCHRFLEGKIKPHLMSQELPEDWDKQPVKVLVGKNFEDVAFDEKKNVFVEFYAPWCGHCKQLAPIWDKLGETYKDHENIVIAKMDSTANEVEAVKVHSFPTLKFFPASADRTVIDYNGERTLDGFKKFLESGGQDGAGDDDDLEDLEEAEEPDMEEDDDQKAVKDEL
With `S=C(NCCc1ccccc1)Nc1ccccn1`, the “activity change, negative = inhibition” value was 12.8% (inactive).
`C[C@]12CC[C@H]3C(=CCc4cc(O)ccc43)[C@@H]1CCC2=O`: the “activity change, negative = inhibition” value was -15.9% (inactive).
Turning to `CC(=O)c1ccc(NC(=O)c2cc(Cl)nc3ccccc23)cc1`, the “activity change, negative = inhibition” value is 1.56% (inactive).
For `CN(CCC(=O)Nc1ccc(Br)cc1)Cc1ccccc1`, the “activity change, negative = inhibition” value is 4% (inactive).
The figure for `O=C1CCC(=O)N1c1nc2nc(-c3ccccc3)cc(-c3ccccc3)n2n1` is -3.29% (inactive); for `COc1cc(C2C(C#N)=C(N)Oc3cc(O)ccc32)cc(OC)c1OC` (centres undefined) it is -7.09% (inactive).
`CC[C@]12c3[nH]c4cc(-c5ccco5)ccc4c3CCN1C(=O)[C@@H](CC(=O)NCCCOC)C[C@@H]2C(=O)N1CCN(C(=O)C2CC2)CC1`: the activity change, negative = inhibition is 0.067% [at 2.1 µM] (inactive).
To `CN(C1=NC(=O)C(CC(=O)Nc2ccc(Br)cc2)S1)c1ccc(O)cc1` (centres undefined) belongs -40.4% (inactive).
As to `CCOC(=O)C1=C(c2ccccc2)N=c2s/c(=C\c3cccc(O)c3)c(=O)n2C1c1cccs1` (centres undefined), the “activity change, negative = inhibition” value is -4.87% (inactive).
To `CN(C)CCCN(C(=O)c1ccc(S(=O)(=O)N2CCc3ccccc32)cc1)c1nc2c(Cl)cccc2s1` belongs -18.3% (inactive); to `C[C@@H]1CN([C@H](C)CO)C(=O)Cc2cc(NC(=O)Nc3ccccc3)ccc2O[C@H]1CN(C)Cc1ccccc1`, 3.58% [at 21 µM] (inactive).
Regarding `Cc1nnc(N/N=C/c2ccc(-c3ccccc3F)o2)n1N`, the “activity change, negative = inhibition” value was 0.128% (inactive).
As to `C[C@@H]1CN([C@H](C)CO)C(=O)Cc2cc(NC(=O)Nc3ccccc3)ccc2O[C@@H]1CN(C)Cc1ccccc1`, the “activity change, negative = inhibition” value was 7.95% [at 21 µM] (inactive).
As to `CCOC(=O)C1(C)CCCN(C(=O)c2cccc(Cl)c2)C1` (centres undefined), the “activity change, negative = inhibition” value is 11.9% (inactive).
As for `O=C(CCc1nc(-c2ccccc2F)no1)Nc1ccc(Oc2ccccc2)cc1`, the “activity change, negative = inhibition” value is 2.1% (inactive).
The figure for `COc1cc(C2C(C(C)=O)=C(O)C(=O)N2CCc2c[nH]c3ccccc23)ccc1O` (centres undefined) is -21.9% (inactive); for `O=C1NC(Cc2ccc(O)cc2)c2nc3cc(Cl)ccc3c(=O)n2-c2ncccc21` (centres undefined) it is -7.67% (inactive).
The figure for `CC(C)Oc1cccc(C(=O)NC(=S)Nc2cccc(NC(=O)c3ccccc3Cl)c2)c1` is 13.5% (inactive).
Consider `FC(F)(F)c1cccc(NC(=S)NCc2ccccn2)c1`, for which the “activity change, negative = inhibition” value is 1.52% (inactive).
Consider `COc1ccc(C[C@@H]2CN3C(=NC[C@@H]3Cc3ccc(O)cc3)N2C[C@H](C)NC(=O)CCC2CCCCC2)cc1`, for which the “activity change, negative = inhibition” value was -19.6% (inactive).
With `CCOC(=O)c1c(CN2CCN(C)CC2)n(C)c2cc(Br)c(OC)cc12`, the “activity change, negative = inhibition” value was -0.959% (inactive).
For the compound `Cc1ccc(NC(=O)CSC(C)C(=O)OCc2cc(=O)oc3cc(O)ccc23)cc1` (centres undefined), the “activity change, negative = inhibition” value was -30.2% (inactive).
The figure for `Cc1cc2c3c(c1)C1(C(=O)N3C(C)(C)CC2C)C(C#N)=C(N)Oc2n[nH]c(C)c21` (centres undefined) is -14.8% (inactive); for `CC(=O)c1ccc(N2CCN(C(=O)c3ccc4[nH]c(C)c(C)c4c3)CC2)cc1` it is 1.67% (inactive).
For the compound `Cc1ccc(CN(c2ccc(C(=O)Nc3ccc4c(c3)OCO4)cc2)S(C)(=O)=O)cc1`, the “activity change, negative = inhibition” value was 8.91% (inactive).
Turning to `O=C(Nc1ccccc1)c1cc(C2CCCCN2C(=O)c2ccccc2)on1` (centres undefined), the “activity change, negative = inhibition” value is 13.8% (inactive).
The figure for `O=C(NCc1ccccn1)Nc1cccc(Cl)c1` is -3.69% (inactive); for `CCC1Nc2ncnc(N3CCCCC3)c2N(Cc2ccc(C)cc2)C1=O` (centres undefined) it is -9.18% (inactive); for `CC(C)Cn1c(N)c(C(=O)COC(=O)c2ccc(O)cc2)c(=O)n(C)c1=O` it is -12% (inactive).
On to `Cc1ccc(NC2(c3nnnn3CCOC(=O)Nc3ccc(Cl)cc3)CCCCC2)cc1`, for which the “activity change, negative = inhibition” value is -1.59% [at 21 µM] (inactive).
To `COc1cccc(/C=C2\CCCCC2=O)c1` belongs 2.74% (inactive).
As to `O=C(/C=C/c1c(F)cccc1Cl)c1ccc(O)cc1`, the “activity change, negative = inhibition” value is -15.5% (inactive).
To `O=C(CN1C(=O)NC2(CCCC2)C1=O)Nc1ccc(C(F)(F)F)cc1` belongs 4.1% (inactive); to `O=C(NCCCN1CCOCC1)C(Sc1ccccc1)c1ccccc1` (centres undefined), 5.78% (inactive); to `O=C1N[C@@H](Cc2c[nH]c3ccccc23)COC(=O)[C@H](Cc2ccc(F)cc2)C/C=C\C[C@H]1CC(=O)N(CCO)Cc1ccccc1`, 6.97% (inactive).
Consider `CC(C)C[C@@H](CN1CCC[C@@H]1CN1C(=O)C(=O)NC[C@@H]1Cc1ccccc1)N1C[C@H](Cc2ccc(O)cc2)N(CCc2ccccc2)C(=O)C1=O`, for which the “activity change, negative = inhibition” value was -18.8% (inactive).
For `COc1ccc(CN(C)C[C@@H]2Oc3c(NS(C)(=O)=O)cccc3C(=O)N([C@H](C)CO)C[C@H]2C)cc1`, the “activity change, negative = inhibition” value is -21.9% (inactive).
In the case of `O=C(CCN1C(=O)C2C3C=CC(C4CC34)C2C1=O)Oc1ccccc1` (centres undefined), the “activity change, negative = inhibition” value was 5.35% (inactive).
Regarding `O=S(=O)(Nc1ccc(C(O)(C(F)(F)F)C(F)(F)F)cc1)c1ccc(Cl)c2nonc12`, the “activity change, negative = inhibition” value is -7.86% (inactive).
